Experimental data from PubChem BioAssay AID1159580 (chemical genetic matrix, 2015).
Where “and” joins values, the source holds several entries; their conditions need not be identical. Identical values can stand only once. Out of some 5,500 compounds screened, about 2,000 (36%) were called active. Inconclusive results (about 18%) are left out. No stated cut-off is given here; in the data, active means normalized growth mostly below about 0.91 (no sharp cut-off); inconclusive means no clear call, values can overlap the other calls; inactive means mostly above about 0.92. The list shows a part of the results.

Assay: chemical genetic growth profiling, strain panel (AID 1159580);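 further: tested at 20 µM; growth read once vehicle control cultures reached saturation at 30 °C; 1 = growth at the plate median or of vehicle wells; lower values mean less growth of the strain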
Details: S. cerevisiae deletion strains, growth OD

Measured: normalized growth

CCOC(=O)CCC(=O)O[C@H]1[C@H](O[C@@H]2[C@@H](C)[C@H](O[C@H]3C[C@@](C)(OC)[C@@H](O)[C@H](C)O3)[C@@H](C)C(=O)O[C@H](CC)[C@@](C)(O)[C@H](O)[C@@H](C)C(=O)[C@H](C)C[C@@]2(C)O)O[C@H](C)C[C@@H]1N(C)C
inactive: locus YAL021C, strain ccr4, hits give low values 1.01 | locus YAL026C, strain drs2, hits give low values 1.02 | locus YAL030W, strain snc1, hits give low values 0.99 | locus YBL061C, strain skt5, hits give low values 0.994 | locus YBR009C, strain hhf1, hits give low values 0.993 | locus YBR021W, strain FUR4, hits give low values 0.997 | locus YBR023C, strain chs3, hits give low values 0.999 | locus YBR171W, strain sec66, hits give low values 1.01 | locus YBR229C, strain ROT2, hits give low values 0.949 | locus YBR231C, strain swc5, hits give low values 0.971 | locus YBR279W, strain paf1, hits give low values 1.01 | locus YCL011C, strain gbp2, hits give low values 1.01 | locus YCL016C, strain dcc1, hits give low values 0.992 | locus YCL029C, strain bik1, hits give low values 0.99 | locus YCL069W, strain vba3, hits give low values 1 | locus YCR088W, strain abp1, hits give low values 1.01 | locus YDL005C, strain med2, hits give low values 0.994 | locus YDL035C, strain GPR1, hits give low values 0.945 | locus YDL040C, strain nat1, hits give low values 0.995 | locus YDL074C, strain BRE1, hits give low values 0.962 | locus YDL101C, strain DUN1, hits give low values 0.977 | locus YDL134C, strain PPH21, hits give low values 0.963 | locus YDL185W, strain tfp1, hits give low values 0.971 | locus YDL192W, strain arf1, hits give low values 0.985 | locus YDR001C, strain nth1, hits give low values 1.01 | locus YDR069C, strain doa4, hits give low values 0.983 | locus YDR101C, strain arx1, hits give low values 0.953 | locus YDR137W, strain rgp1, hits give low values 1.01 | locus YDR150W, strain NUM1, hits give low values 0.988 | locus YDR159W, strain sac3, hits give low values 0.979 | locus YDR162C, strain NBP2, hits give low values 0.955 | locus YDR195W, strain ref2 0.956 | locus YDR297W, strain sur2, hits give low values 1 | locus YDR318W, strain mcm21, hits give low values 0.996 | locus YDR334W, strain swr1, hits give low values 1 | locus YDR335W, strain msn5, hits give low values 0.993 | locus YDR388W, hits give low values 0.984 | locus YDR392W, strain spt3, hits give low values 1.03 | locus YDR502C, strain sam2, hits give low values 0.991 | locus YEL003W, strain gim4, hits give low values 1.01 | locus YEL037C, strain rad23, hits give low values 1.01 | locus YEL061C, strain CIN8 (second series), hits give low values 1.02 | locus YEL061C, strain CIN8, hits give low values 0.989 | locus YER015W, strain faa2, hits give low values 0.986 | locus YER016W, strain bim1, hits give low values 1.01 | locus YER110C, hits give low values 0.99 | locus YER111C, strain swi4, hits give low values 0.996 | locus YER155C, strain BEM2 (second series), hits give low values 0.985 | locus YER155C, strain BEM2, hits give low values 0.999 | locus YER167W, strain BCK2, hits give low values 0.999 | locus YFR010W, strain ubp6, hits give low values 1.03 | locus YGL078C, strain dbp3, hits give low values 0.994 | locus YGL086W, strain mad1, hits give low values 0.972 | locus YGL167C, strain pmr1, hits give low values 1 | locus YGL173C, strain kem1, hits give low values 1 | locus YGL227W, strain vid30, hits give low values 1.01 | locus YGL240W, strain doc1, hits give low values 0.975 | locus YGL248W, strain PDE1, hits give low values 0.986 | locus YGL253W, strain hxk2, hits give low values 1.01 | locus YGR135W, strain pre9, hits give low values 1.05 | locus YGR252W, strain gcn5, hits give low values 1.07 | locus YHR013C, strain ard1, hits give low values 0.997 | locus YHR027C, strain rpn1, hits give low values 1.02 | locus YHR030C, strain SLT2, hits give low values 0.995 and 1.03 | locus YHR079C, strain IRE1 (second series), hits give low values 0.962 | locus YHR079C, strain IRE1, hits give low values 1.04 | locus YHR094C, strain hxt1, hits give low values 0.985 | locus YHR129C, strain ARP1, hits give low values 0.986 | locus YHR142W, strain chs7, hits give low values 1.03 | locus YHR200W, strain rpn10, hits give low values 0.98 | locus YIL066C, strain RNR3, hits give low values 0.974 | locus YIL073C, strain SPO22, hits give low values 1 | locus YIL125W, strain kgd1, hits give low values 0.985 | locus YIR030C, strain dcg1, hits give low values 0.997 | locus YJL092W, strain hpr5, hits give low values 1.01 | locus YJL095W, strain BCK1 (second series), hits give low values 0.99 | locus YJL095W, strain BCK1, hits give low values 0.99 and 1.02 | locus YJL115W, strain asf1, hits give low values 1 | locus YJL129C, strain trk1, hits give low values 1 | locus YJL134W, strain LCB3, hits give low values 0.993 | locus YJL154C, strain vps35, hits give low values 1.01 | locus YJL164C, strain tpk1, hits give low values 0.999 | locus YJL166W, strain qcr8, hits give low values 0.993 | locus YJL168C, strain set2, hits give low values 0.985 | locus YJL187C, strain SWE1 (second series), hits give low values 0.991 | locus YJR043C, strain POL32, hits give low values 0.963 | locus YJR066W, strain TOR1, hits give low values 0.89 | locus YJR075W, strain HOC1, hits give low values 0.983 | locus YKL009W, strain mrt4, hits give low values 0.971 | locus YKL068W, hits give low values 0.987 | locus YKL085W, strain MDH1 (second series), hits give low values 0.995 | locus YKL085W, strain MDH1, hits give low values 0.995 | locus YKL160W, strain elf1, hits give low values 1 | locus YKR001C, strain vps1, hits give low values 0.981 | locus YKR026C, strain gcn3, hits give low values 1.01 | locus YKR091W, strain srl3, hits give low values 1 | locus YLL001W, strain dnm1, hits give low values 1 | locus YLL026W, hits give low values 0.991 | locus YLL041C, strain sdh2, hits give low values 1 | locus YLR027C, strain aat2, hits give low values 0.986 | locus YLR039C, strain RIC1, hits give low values 0.932 | locus YLR058C, strain SHM2, hits give low values 0.975 | locus YLR102C, strain apc9, hits give low values 0.986 | locus YLR113W, strain HOG1, hits give low values 1.11 | locus YLR221C, strain rsa3, hits give low values 1 | locus YLR258W, strain gsy2, hits give low values 0.983 | locus YLR262C, strain YPT6 (second series), hits give low values 1.04 | locus YLR262C, strain YPT6, hits give low values 0.885 | locus YLR268W, strain sec22, hits give low values 0.97 | locus YLR320W, strain mms22, hits give low values 0.996 | locus YLR330W, strain CHS5, hits give low values 0.985 | locus YLR342W, strain FKS1 (second series), hits give low values 0.985 | locus YLR342W, strain FKS1, hits give low values 0.985 | locus YLR357W, strain rsc2, hits give low values 0.982 | locus YLR370C, strain arc18, hits give low values 1.02 | locus YLR371W, strain rom2, hits give low values 0.992 | locus YLR384C, strain iki3, hits give low values 0.981 | locus YLR418C, strain cdc73, hits give low values 1.01 | locus YML016C, strain PPZ1, hits give low values 0.987 | locus YML032C, strain rad52, hits give low values 0.982 | locus YML120C, strain ndi1, hits give low values 0.995 | locus YML124C, strain tub3, hits give low values 0.988 | locus YMR058W, strain fet3, hits give low values 1.01 | locus YMR078C, strain ctf18, hits give low values 0.983 | locus YMR125W, strain sto1, hits give low values 1.01 | locus YMR129W, hits give low values 0.993 | locus YMR205C, strain PFK2, hits give low values 0.99 | locus YMR223W, strain ubp8, hits give low values 1.03 | locus YMR231W, strain pep5, hits give low values 0.998 | locus YMR263W, strain SAP30, hits give low values 0.984 | locus YMR307W, strain GAS1, hits give low values 0.97 | locus YNL067W, strain RPL9B, hits give low values 0.992 | locus YNL071W, strain lat1, hits give low values 0.996 | locus YNL153C, strain GIM3, hits give low values 0.983 | locus YNL183C, strain NPR1, hits give low values 0.981 | locus YNL209W, strain ssb2, hits give low values 0.991 | locus YNL233W, strain BNI4, hits give low values 0.988 | locus YNL248C, strain rpa49, hits give low values 1.04 | locus YNL250W, strain rad50, hits give low values 0.99 | locus YNL271C, strain bni1, hits give low values 0.997 | locus YNL298W, strain CLA4, hits give low values 0.99 | locus YNL307C, strain MCK1, hits give low values 0.989 | locus YNL322C, strain KRE1 (second series), hits give low values 0.988 | locus YNL322C, strain KRE1, hits give low values 0.995 | locus YNR049C, strain mso1, hits give low values 0.988 | locus YNR052C, strain pop2, hits give low values 1 | locus YOL012C, strain htz1 0.719 | locus YOL147C, strain pex11, hits give low values 0.995 | locus YOR001W, strain rrp6, hits give low values 1 | locus YOR061W, strain CKA2, hits give low values 0.966 | locus YOR069W, strain VPS5, hits give low values 0.991 | locus YOR070C, strain gyp1, hits give low values 0.991 | locus YOR080W, strain dia2, hits give low values 0.978 | locus YOR083W, strain WHI5, hits give low values 1.02 | locus YOR106W, strain vam3, hits give low values 0.989 | locus YOR136W, strain idh2, hits give low values 0.982 | locus YOR144C, strain elg1, hits give low values 0.987 | locus YOR184W, strain ser1, hits give low values 0.98 | locus YOR231W, strain MKK1, hits give low values 1.07 | locus YOR265W, strain rbl2, hits give low values 0.984 | locus YOR270C, strain vph1, hits give low values 1.03 | locus YOR290C, strain snf2, hits give low values 1.03 | locus YOR316C, strain cot1, hits give low values 0.975 | locus YPL051W, strain arl3, hits give low values 0.988 | locus YPL078C, strain atp4, hits give low values 0.991 | locus YPL106C, strain sse1, hits give low values 0.986 | locus YPL240C, strain hsp82, hits give low values 1.01 | locus YPL241C, strain CIN2, hits give low values 0.979 | locus YPL256C, strain CLN2, hits give low values 1.05 | locus YPR119W, strain clb2, hits give low values 0.988 | locus YPR141C, strain kar3, hits give low values 0.987 | locus YPR163C, strain tif3, hits give low values 0.989 | locus YPR167C, strain met16, hits give low values 0.991 | strain wtn01, hits give low values 0.99
